According to ChEMBL document CHEMBL1961873, “Compounds: GSK PKIS; Assays: Nanosyn kinase panel” (2012):

Target: Macrophage colony-stimulating factor 1 receptor (Homo sapiens) (UniProt P07333)
Settings: at 0.1 µM

Sequence of Macrophage colony-stimulating factor 1 receptor (Homo sapiens) (P07333 whole entry): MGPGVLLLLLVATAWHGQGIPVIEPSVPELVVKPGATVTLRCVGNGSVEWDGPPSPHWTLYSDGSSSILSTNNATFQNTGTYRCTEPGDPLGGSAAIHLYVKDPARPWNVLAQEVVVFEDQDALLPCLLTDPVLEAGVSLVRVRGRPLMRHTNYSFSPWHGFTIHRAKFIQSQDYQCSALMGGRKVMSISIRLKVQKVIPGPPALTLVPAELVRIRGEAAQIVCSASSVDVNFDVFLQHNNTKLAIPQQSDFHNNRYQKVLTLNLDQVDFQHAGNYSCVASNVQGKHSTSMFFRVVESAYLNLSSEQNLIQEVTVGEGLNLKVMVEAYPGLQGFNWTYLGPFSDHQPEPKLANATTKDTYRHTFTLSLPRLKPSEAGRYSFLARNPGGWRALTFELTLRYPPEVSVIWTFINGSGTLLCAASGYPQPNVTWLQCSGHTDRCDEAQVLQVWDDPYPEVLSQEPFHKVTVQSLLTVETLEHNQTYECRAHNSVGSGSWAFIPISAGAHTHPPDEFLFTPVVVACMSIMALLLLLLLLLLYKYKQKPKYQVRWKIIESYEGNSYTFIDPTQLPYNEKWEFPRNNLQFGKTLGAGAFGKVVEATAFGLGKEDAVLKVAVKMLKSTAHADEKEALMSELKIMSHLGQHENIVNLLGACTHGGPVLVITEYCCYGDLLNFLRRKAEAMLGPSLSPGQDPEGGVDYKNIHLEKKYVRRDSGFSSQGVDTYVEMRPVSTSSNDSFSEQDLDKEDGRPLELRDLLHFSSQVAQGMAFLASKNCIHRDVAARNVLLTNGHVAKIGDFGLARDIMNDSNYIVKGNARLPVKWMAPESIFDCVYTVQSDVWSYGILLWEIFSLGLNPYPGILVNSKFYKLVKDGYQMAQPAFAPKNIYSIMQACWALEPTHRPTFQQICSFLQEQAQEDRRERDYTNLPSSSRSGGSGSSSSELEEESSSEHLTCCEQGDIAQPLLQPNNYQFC

Compound | inhibition
CCS(=O)(=O)c1ccc(OC)c(Nc2ncc(-c3cccc(OC)c3)o2)c1 | 26.4%
CCn1c(-c2nonc2N)nc2c(C#CC(C)(C)O)nc(OCCNC)cc21 | -0.38%
CN1CCN(C(=O)c2ccc(NC(=O)Nc3ccc(N(C)c4ccnc(Nc5ccc(CS(C)(=O)=O)cc5)n4)cc3)cc2)CC1 | 87.7%
CC(C)c1ccc(Nc2nccc(-c3cnn4ncccc34)n2)cc1 | 23%
N#Cc1cccc(Nc2nccc(-c3cnn4ncccc34)n2)c1 | 34.4%
c1ccc(Cc2nc3ccc(Nc4ncnc5ccccc45)cc3[nH]2)cc1 | 4.66%
Cc1ccc(C(=O)NC2CC2)cc1-c1ccc2[nH]ncc2c1 | -5.43%
COC(=O)Nc1nc2cc(Oc3ccc(NC(=O)Nc4cccc(Br)c4)cc3)ccc2[nH]1 | 19.9%
NC(=O)c1sc(-n2cnc3ccccc32)cc1OCc1ccccc1Br | -0.73%
c1ccc(Nc2ncc(-c3ccccc3)o2)cc1 | 3.76%
CCCN1CCCC(c2ccc(Nc3nc(Nc4cc(F)ccc4C(N)=O)c4cc[nH]c4n3)c(OC)c2)C1 (stereo unspecified) | 34.6%
Nc1ccc(C#Cc2cncnc2Nc2ccc(OCc3cccc(F)c3)c(Cl)c2)cc1 | 0.06%
CN(C)C(=O)O[C@H]1CN[C@H](C#Cc2cc3ncnc(Nc4ccc(OCc5cccc(F)c5)c(Cl)c4)c3s2)C1 | 10.5%
O=C1Nc2ccc(-c3cccnc3)cc2C1=Cc1cc(Br)c(O)c(Br)c1 | 4.24%
CS(=O)(=O)Nc1cccc(-c2ccc3c(NC(=O)C4CC4)n[nH]c3c2)c1 | -0.21%
CCS(=O)(=O)c1ccc(OC)c(Nc2nccc(N(C)c3ccc4c(C)n[nH]c4c3)n2)c1 | 5.72%
COc1cccc(-n2ncc3c(N/N=C/c4ccc(S(C)(=O)=O)cc4)ncnc32)c1 | 6.39%

Compound | inhibition
Cc1ccc2c(-c3ccnc(Nc4cccc(C(F)(F)F)c4)n3)c(-c3ccccc3)nn2n1 | 1.77%
Cc1ccc2c(-c3ccnc(Nc4ccc5c(c4)OCCO5)n3)c(-c3ccc(C(F)(F)F)cc3)nn2n1 | -1.16%
NS(=O)(=O)c1ccc(-c2cc3ccncc3cc2OCc2ccccc2)cc1 | -0.56%
COc1ccc2ncnc(Nc3ccc(OCc4ccccc4)cc3)c2c1 | 3.05%
CCn1c(-c2nonc2N)nc2ccc(F)cc21 | 1.29%
N#Cc1c(NC(=O)c2ccccc2F)sc2c1CCCC2 | -4.22%
COc1cccc(-n2nc(C)c3c(N/N=C(\C)c4ccncc4)ncnc32)c1 | -1.96%
OCc1ccc(-c2nc(-c3ccccn3)c(-c3ccc4c(c3)OCO4)[nH]2)cc1 | 3.57%
CCOc1nccc2c1nc(-c1nonc1N)n2CC | 0.65%
NS(=O)(=O)c1ccc(N/N=C2\C(=O)Nc3ccc(Cl)cc32)cc1 | 3.24%
Cc1ccc(O)cc1Nc1ccnc2ccc(S(C)(=O)=O)cc12 | 5.71%
COC(=O)c1ccc2c(c1)C(=Cc1cc(Br)c(O)c(Br)c1)C(=O)N2 | 2.87%
[O-][S+]1CCN(Cc2ccc(-c3ccc4ncnc(Nc5ccc(OCc6ccccc6)c(Cl)c5)c4c3)o2)CC1 | -0.34%
COc1cccc(-n2ncc3c(N/N=C/c4ccc(C)cc4)ncnc32)c1 | 4.53%
O=S(=O)(CCOCc1ccc(-c2ccc3ncnc(Nc4ccc(OCc5cccc(F)c5)c(Cl)c4)c3c2)o1)c1ccccc1 | -1.86%
COc1cc(/C=N/Nc2ncnc3c2cnn3C(C)C)ccc1O | 8.23%

Target: Macrophage colony-stimulating factor 1 receptor (Homo sapiens) (UniProt P07333)
Settings: at 1 µM

Compound | inhibition
CCS(=O)(=O)c1ccc(OC)c(Nc2ncc(-c3cccc(OC)c3)o2)c1 | 71.9%
CCn1c(-c2nonc2N)nc2c(C#CC(C)(C)O)nc(OCCNC)cc21 | 3.67%
CN1CCN(C(=O)c2ccc(NC(=O)Nc3ccc(N(C)c4ccnc(Nc5ccc(CS(C)(=O)=O)cc5)n4)cc3)cc2)CC1 | 81.2%
CC(C)c1ccc(Nc2nccc(-c3cnn4ncccc34)n2)cc1 | 72.1%
N#Cc1cccc(Nc2nccc(-c3cnn4ncccc34)n2)c1 | 79.4%
c1ccc(Cc2nc3ccc(Nc4ncnc5ccccc45)cc3[nH]2)cc1 | 5.24%
Cc1ccc(C(=O)NC2CC2)cc1-c1ccc2[nH]ncc2c1 | 4.56%
COC(=O)Nc1nc2cc(Oc3ccc(NC(=O)Nc4cccc(Br)c4)cc3)ccc2[nH]1 | 43.2%
NC(=O)c1sc(-n2cnc3ccccc32)cc1OCc1ccccc1Br | 7.89%
c1ccc(Nc2ncc(-c3ccccc3)o2)cc1 | 22.9%
CCCN1CCCC(c2ccc(Nc3nc(Nc4cc(F)ccc4C(N)=O)c4cc[nH]c4n3)c(OC)c2)C1 (stereo unspecified) | 78.6%
Nc1ccc(C#Cc2cncnc2Nc2ccc(OCc3cccc(F)c3)c(Cl)c2)cc1 | 3.9%
CN(C)C(=O)O[C@H]1CN[C@H](C#Cc2cc3ncnc(Nc4ccc(OCc5cccc(F)c5)c(Cl)c4)c3s2)C1 | 3.36%
O=C1Nc2ccc(-c3cccnc3)cc2C1=Cc1cc(Br)c(O)c(Br)c1 | 7.78%
CS(=O)(=O)Nc1cccc(-c2ccc3c(NC(=O)C4CC4)n[nH]c3c2)c1 | 1.8%
CCS(=O)(=O)c1ccc(OC)c(Nc2nccc(N(C)c3ccc4c(C)n[nH]c4c3)n2)c1 | 32.2%
COc1cccc(-n2ncc3c(N/N=C/c4ccc(S(C)(=O)=O)cc4)ncnc32)c1 | 22.5%

Compound | inhibition
Cc1ccc2c(-c3ccnc(Nc4cccc(C(F)(F)F)c4)n3)c(-c3ccccc3)nn2n1 | 23.1%
Cc1ccc2c(-c3ccnc(Nc4ccc5c(c4)OCCO5)n3)c(-c3ccc(C(F)(F)F)cc3)nn2n1 | 14.6%
NS(=O)(=O)c1ccc(-c2cc3ccncc3cc2OCc2ccccc2)cc1 | 1.76%
COc1ccc2ncnc(Nc3ccc(OCc4ccccc4)cc3)c2c1 | 3.66%
CCn1c(-c2nonc2N)nc2ccc(F)cc21 | 0.35%
N#Cc1c(NC(=O)c2ccccc2F)sc2c1CCCC2 | -1.66%
COc1cccc(-n2nc(C)c3c(N/N=C(\C)c4ccncc4)ncnc32)c1 | 5.8%
OCc1ccc(-c2nc(-c3ccccn3)c(-c3ccc4c(c3)OCO4)[nH]2)cc1 | 4.35%
CCOc1nccc2c1nc(-c1nonc1N)n2CC | 2.68%
NS(=O)(=O)c1ccc(N/N=C2\C(=O)Nc3ccc(Cl)cc32)cc1 | 31.8%
Cc1ccc(O)cc1Nc1ccnc2ccc(S(C)(=O)=O)cc12 | 15.8%
COC(=O)c1ccc2c(c1)C(=Cc1cc(Br)c(O)c(Br)c1)C(=O)N2 | 16.5%
[O-][S+]1CCN(Cc2ccc(-c3ccc4ncnc(Nc5ccc(OCc6ccccc6)c(Cl)c5)c4c3)o2)CC1 | 0.13%
COc1cccc(-n2ncc3c(N/N=C/c4ccc(C)cc4)ncnc32)c1 | 12.9%
O=S(=O)(CCOCc1ccc(-c2ccc3ncnc(Nc4ccc(OCc5cccc(F)c5)c(Cl)c4)c3c2)o1)c1ccccc1 | 7.49%
COc1cc(/C=N/Nc2ncnc3c2cnn3C(C)C)ccc1O | 42.3%
